# In the supplement of paper PMC6555819:
# What was measured:
# Test in all cases: PBM binding z-score (relative to random genomic background probes); higher = stronger binding; sequences stand for … in GC…GCGATTGACAGCGTAGAATGAAGG
# [1] = test system: PPARg:RXRa DBDmut IVT, anti-RXR (DBD mutation: RXRa K156A/R161A, NR concentration 270 nM, RXRa partner concentration 90 nM)
# Summary of the method: (§1)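 Custom Agilent 4×180K protein-binding microarrays carried double-stranded probes. Their 34-nt variable regions held direct-repeat seeds, single-nucleotide variants, half-site ablations and random human genomic background sequences. Arrays were incubated 1 h with ligand-free nuclear receptor dimers in PBS pH 7.4, 2% milk, 0.02% Triton X-100, 1 mM DTT, 0.2 mg/mL BSA and 0.4 mg/ml salmon testes DNA. Antibodies against each partner (one per run) detected binding, and scanned fluorescence was regression-normalized. Binding z-scores use random background probes as reference.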
# [2] = test system: PPARg:RXRa IVT, anti-PPARg (NR concentration 270 nM, RXRa partner concentration 90 nM)
# Summary of the method: as §1
# [3] = test system: PPARg DBDmut:RXRa IVT, anti-PPARg (DBD mutation: PPARg1 K132A/R137A, NR concentration 270 nM, RXRa partner concentration 90 nM)
# Summary of the method: as §1
# [4] = test system: PPARg DBDmut IVT, anti-PPARg (DBD mutation: PPARg1 K132A/R137A, NR concentration 270 nM)
# Summary of the method: as §1
# [5] = test system: PPARg homodimer (NR concentration 180 nM)
# Summary of the method: as §1
# [6] = test system: PXR:RXRa (NR concentration 270 nM, RXRa partner concentration 90 nM)
# Summary of the method: as §1
# [7] = test system: PXR homodimer (NR concentration 270 nM)
# Summary of the method: as §1
# [8] = test system: RARa:RXR (NR concentration 270 nM, RXRa partner concentration 90 nM)
# Summary of the method: as §1
# [9] = test system: RARa homodimer (NR concentration 270 nM)
# Summary of the method: as §1
# [10] = test system: RARb:RXRa (NR concentration 270 nM, RXRa partner concentration 90 nM)
# Summary of the method: as §1
Sequence,PBM binding z-score [1],PBM binding z-score [2],PBM binding z-score [3],PBM binding z-score [4],PBM binding z-score [5],PBM binding z-score [6],PBM binding z-score [7],PBM binding z-score [8],PBM binding z-score [9],PBM binding z-score [10]
CCTACTTGGCCAAAAAGGTCATTGATGCCGATAA,1.07,1.98,0.866,0.465,4.5,4.93,2.68,5.78,3.1,3.99
ATCTCTAGGTAAAGATAGTTCAGTGAATGCAAAT,2.16,1.66,1.03,1.61,0.566,0.795,0.763,0.643,0.47,0.654
CGACCAAGGTCATAGGAGGTCAGTGAAGACAGAT,3.37,4.52,0.399,-0.258,5.37,6.88,4.39,6.18,2.16,5.22
CGAACTAGGTCATCCAGGACTGTGAATACATTGA,8.21,8.17,6.94,2.3,3.35,1.48,0.582,2.24,0.701,3.73
AGTCAACGTTCATCTAGGTAACGTAAGATATGCT,0.5,1.94,0.919,0.334,0.649,-0.212,-0.489,0.244,-0.0246,0.796
CGTCCAAGGTCTTAGGAGGTCAGTGAAGACAGAT,0.587,1.31,-0.3,-0.454,1.17,3.07,0.796,2.15,-0.152,2.46
CGAACTAGGTCAAGTACAGTGAATCTCCGCACGC,8.4,8.26,1.96,1.97,2.76,1.8,0.0981,2.37,0.517,4.19
CGTCCAAGGTGAAGGTCAGTGAAAGAGACTCGAA,1.92,2.94,-0.298,-0.465,0.911,1.43,-0.222,2.11,0.387,3.93
GCGACTGGGGCATCAGCAGGTTACCATGACTTAA,3.94,2.97,-0.844,-0.497,-0.0201,-0.489,-0.454,-0.00016,-0.803,0.805
GCTGCTGGGTCAACTGATGGTCAGCTAAAGCTCG,3.67,3.45,0.524,-0.337,1.55,1.94,-0.46,2.61,-0.59,3.98
CAAACTTGGTCAAGAGGTCAAAGTCCGCTTCCCG,2.35,3.8,0.805,0.619,2.46,5.73,1.66,6.15,1.11,4.47
TCAAGTAGGTTAGTCGGGGCATTCAGCCAACATA,4.81,4.14,0.386,1.15,1.35,0.801,0.708,0.739,0.814,0.917
GCTATTAGTTGAAAGGGCAGCCGAATGATTCTCG,0.343,0.268,-0.735,-0.14,0.871,0.09,0.28,0.515,0.871,1.78
TGAATGAGGTTAAAGATCACGGAACGTGGCGTCG,2.31,3.53,0.896,0.358,0.7,2.94,-0.299,4.67,0.0716,2.18
CGTCAAAGTTCAACTAAGCTAACGTAAAGCACGC,0.667,1.69,1.11,1.29,3.28,4.69,4.44,3.82,2.34,5.31
TGAATGAGGTTATAAAATCAGGGAACGTTGCAAA,0.257,1.47,1.21,0.504,0.289,0.62,-0.104,0.96,-0.0179,0.918
CGTTAAAGTTCAAGGTAACGTAACAGAAAGCAGC,0.894,2.08,0.767,0.8,1.94,3.79,2.16,2.94,2.05,4.96
ACTATTAGTTGAGACGACGGCAACCGATAGGTTG,-0.317,-0.0579,0.669,0.567,0.0844,-0.384,-0.0364,-0.302,0.521,-0.0586
ACTATTAGTTGAGGCGAGGGCAACCGATAGGTTG,0.169,0.559,0.713,0.82,0.794,0.918,0.305,0.644,0.393,1.4
ATCTCTAGGTAAGCCTCAGTTCAGTGAAGAACGC,2.22,1.13,-0.0785,0.191,0.657,1.23,0.98,0.356,0.375,0.44
GATACAGGGTCAGCTAGAGGCCATAGTATGGAAA,0.981,2.33,0.47,-0.0794,2.26,3.96,0.241,4.62,0.222,4.15
CCTTACGGATCAAGGTTATAGCACGGGTGGTACG,-0.655,0.0573,-0.059,0.154,0.562,0.548,0.798,0.636,1.03,0.891
CATTCAGGGTCAGCTAGGCCAGAGTAGGGACGGC,1.6,3.11,2.17,0.968,1.47,2.74,0.0308,3.58,0.262,4.42
ATATTTAGGTTACATCCGGGTCATTCAGGCTATG,6.5,6.04,2.49,3.35,3.88,3.75,3.78,4.29,3.08,2.54
CATTACGGGTCACTCCAGGTTATAGCATCGGAGT,3.99,4.96,1.72,1.65,2.09,5.11,0.705,3.78,0.9,3.97

Sequence,PBM binding z-score [1],PBM binding z-score [2],PBM binding z-score [3],PBM binding z-score [4],PBM binding z-score [5],PBM binding z-score [6],PBM binding z-score [7],PBM binding z-score [8],PBM binding z-score [9],PBM binding z-score [10]
AGTCAAAGTTCATCTAGGTAACGTAAGATATGCT,1.19,3.69,1.19,1.17,3.13,5,7.49,3.72,2,5.01
GCGACTGGGACATCAGCAGGTTACCATAACTTAA,1.95,1.18,-0.236,-1.24,-0.146,-0.226,-0.651,-0.109,-0.694,0.0627
AGAAGGAGGTTAAGATCAGGGAAACAGAATACAT,1.24,1.78,1.73,0.272,2.06,1.5,1.36,1.51,1.44,1.85
TAGCCTAGGTCAGATCAGGCCAGTATACGCTATA,0.459,1.56,0.119,-0.493,0.306,2.07,-0.691,1.21,-0.581,2.93
GGAACGAGGGCATTCGAGTGGATAGCATGGCGAT,2.7,1.91,0.297,-0.551,-0.225,0.6,-0.278,0.17,-0.0575,1.74
ACTAGCAGGCCAAGTTAGGGTCACTCAAACAAAG,0.489,1.32,0.153,-0.603,1.07,3,0.292,3.73,-0.482,2.86
CAAACTAGGGCACGAAAGGTCAAAGTCGAATGAC,7.59,8.38,2.22,0.682,2.46,5.93,1.28,6.53,1.46,4.98
TCTAGCAGGCCAGAGGGTCAGTCAAGAGGTACGG,0.768,0.496,-0.553,-1.25,0.21,0.465,-0.829,0.985,-0.753,1.77
GCTATTAGTTGAAAGGGCAACCGAATGATTCTCG,0.456,1.11,0.0571,0.432,1.15,0.708,0.108,1.38,0.652,2
ATCTCTAGGTAAGACTCAGTGCAGTGAAGAACGC,1.64,0.686,0.237,0.958,0.398,0.339,0.592,0.223,0.328,-0.152
ACTAGTAGTTGAGACGAGGGCAACCGATAGGTTG,-0.0209,0.386,-0.147,-0.849,-0.115,1.63,0.115,0.6,0.181,0.978
GGAACGAGGGCGAGTTGATAGCAGAGTTTGATGG,0.699,-0.0712,-0.327,0.298,0.0249,0.0143,-0.021,0.0866,-0.148,0.356
CGAACTAGGTCAGTACAGGACAGTGAAGGATGAT,7.48,7.01,0.814,0.573,1.07,0.911,-0.456,0.671,0.153,3.04
CGTACTGGGCCAAAAAGGTCATTGATGCCGATAA,4.13,3.76,-0.0861,-0.32,3.08,4.6,3.5,4.94,1.6,3.87
GCGACTGGGGCATCAGCAGGTTATCATAACTTAA,3.69,3.13,-0.424,-0.757,0.000895,0.377,-0.554,0.458,-0.474,0.845
ACTCGGAGTACAAAGGTCAGAGCTACGCCAGTGA,0.771,3.83,-0.013,0.136,3.32,4.1,0.393,4.96,2.36,4.39
CCGGCTAGGTCAATGGTCAGCTAAAGCAGCTCGC,3.12,2.61,-1.05,-0.801,0.684,0.817,-0.491,1.75,0.248,3.8
CGAACGAGGGCCTGAGTTGATAGCAAATGCCGAT,-0.653,-0.278,-0.385,-0.392,-1.19,-0.457,-0.641,-0.337,-0.966,-0.393
CAAACTAGGTCACGAAAGGTCAAAGGCGAATGAC,8.48,9.08,4.73,2.51,5.53,7.28,2.45,8.15,3.08,5.86
CAAACTAGGTCACCAAAGGTCAAAGTCGAATGAC,8.22,9.1,3.38,2.17,3.38,6.88,2.28,7.52,3.8,5.85
TCTATTAGTGGAAGGGCAACCGACGAGTCCGTTT,2.03,0.68,0.155,-0.147,0.597,0.698,0.821,0.778,0.46,1.59
TGAAGGAGGTTAAAGATCAGGGAACGTGGCGTCG,1,2.36,0.183,-0.165,1.34,1.63,0.472,2.7,0.897,1.74
ACTCTTAGTTGAGACGAGGGCAACCGATAGGTTG,-0.123,0.386,-0.0171,0.118,-0.417,1.34,-0.122,0.668,-0.22,0.939
CCTCGGAGGACAACAGGAGGTCACAGCTGCCAGA,0.582,1.67,-1.61,-1.12,2.8,4.2,0.604,4.69,0.924,3.35
